Experimental data published in PubChem BioAssay AID1918 (Vanderbilt High Throughput Screening Facility, 2009).
The whole screen tested about 130,000 compounds, of which about 2,500 (1.9%) were called active. The list comes from a sample in which actives are over-represented; it also holds similar structures and randomly drawn compounds. Values without a mark were called inactive.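 How the source made its calls: active means signal ratio slope over the read window, or its plate-corrected B-score, at least 3 SD from the plate mean, either direction; inactive means the rest.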

Target: ATP-sensitive inward rectifier potassium channel 1 (Homo sapiens) (UniProt P48048)
Sequence (P48048 whole entry, looked up): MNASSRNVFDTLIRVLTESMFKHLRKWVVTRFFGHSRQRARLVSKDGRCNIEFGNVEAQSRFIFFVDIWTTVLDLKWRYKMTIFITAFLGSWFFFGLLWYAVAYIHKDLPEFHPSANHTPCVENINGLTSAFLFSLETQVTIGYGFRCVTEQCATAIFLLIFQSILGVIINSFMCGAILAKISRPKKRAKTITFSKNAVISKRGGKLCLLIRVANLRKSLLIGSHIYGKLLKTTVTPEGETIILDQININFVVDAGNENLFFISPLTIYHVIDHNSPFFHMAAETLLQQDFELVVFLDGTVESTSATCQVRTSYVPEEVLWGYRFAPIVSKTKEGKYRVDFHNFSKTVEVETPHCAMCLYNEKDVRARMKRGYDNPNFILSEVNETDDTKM
Assay: ROMK potassium channel modulators, primary screen, cell-based, thallium flux, MLSMR library (AID 1918);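 further: B-score of the F/F0 ratio slope over 7 to 12 s after thallium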
Conditions: Tet-inducible ROMK, thallium flux fluorescence; at 10 µM; actives lie on both sides

| SMILES | B-score |
| --- | --- |
| CCOc1cc(/C=C(/C#N)c2ccc(Cl)cc2)cc(Cl)c1OCC(=O)O | 1.07 |
| COc1ccc(CC(=O)Nc2cc(S(=O)(=O)N3CCCCC3)ccc2N2CCN(C)CC2)cc1 | 0.269 |
| CCOC(=O)N1CCN(C(=O)c2ccccc2N(Cc2ccccc2)S(=O)(=O)c2ccc(OC)cc2)CC1 | 2.44 |
| Cc1ccc2nc3n(c(=O)c2c1)CCC3 | 0.127 |
| CC(C)(c1ccccc1)c1ccc(OCCN)cc1 | -2.62 (active) |
| O=C(Nc1cccc(C(F)(F)F)c1)c1ccc(N2CCNCC2)c([N+](=O)[O-])c1 | -4.07 (active) |
| Cc1ccc(S(=O)(=O)C2(S(=O)(=O)c3ccc(C)cc3)CCCC2)cc1 | 3.4 (active) |
| CN(C)c1ccc(/C=N\S(=O)(=O)c2ccccc2)cc1 | 0.722 |
| N#C/C(=C\C1=C(N2CCOCC2)C(=C\c2ccccc2)/CC1)C(=O)Nc1ccccc1F | -3.73 (active) |
| Cc1ccc(C(NC(=O)N2CCCC2)C(Cl)(Cl)Cl)cc1F (configuration not stated) | 0.515 |
| N#Cc1c(-c2ccc(F)cc2)nc(-c2ccccc2)[nH]c1=O | -1.43 |
| Cc1c(NC(=O)Nc2ccccc2)cccc1[N+](=O)[O-] | 1.03 |
| CCNC(=O)CC1C(=O)N(c2ccc(OC)cc2)C(=S)N1CCc1ccncc1 (configuration not stated) | 0.277 |
| CCOc1ncccc1C(=O)OCC(=O)NC1CC1 | 0.144 |
| Nc1ncnc(Nc2cccc(Cl)c2Cl)n1 | -0.357 |
| O=C(COc1ccccc1)Nc1ccc(N2CCN(C(=O)c3cccs3)CC2)cc1 | -0.916 |
| CC(C)N1CCC(=NNc2ccc([N+](=O)[O-])cc2S(=O)(=O)N2CCOCC2)CC1 | -0.739 |
| Cc1ccccc1NC(=S)NNC(=O)c1cccc(Br)c1 | -1.36 |
| Cc1ccc(N2C(=O)CC(Nc3cccc4ccccc34)C2=O)cc1 (configuration not stated) | -0.14 |
| Cc1[nH]n(-c2ccc(Cl)cc2)c(=O)c1/C=N/n1c(C)nc2ccccc2c1=O | -0.843 |
| COC(=O)Cn1cc(C(=O)c2cccs2)c2ccccc21 | 0.201 |
| CCC(=O)Nc1ccc(Nc2nc(Cl)nc(Nc3ccc(NC(=O)CC)cc3)n2)cc1 | 0.00778 |
| Cc1ccc(N(C(=O)C(F)(F)F)C(C(=O)NC2CCCCC2)c2ccncc2)cc1C (configuration not stated) | -0.0116 |
| CC1(C)C=C2[C@H]3CC[C@@H]4[C@@]5(C)CCC(=O)C(C)(C)[C@@H]5CC[C@@]4(C)[C@]3(C)CC[C@@]2(C(=O)O)CC1 | 3.78 (active) |
| COCCN(CCOC)C(=S)Nc1ccccc1Cl | 0.00438 |

| SMILES | B-score |
| --- | --- |
| O=C(CSc1nc2ccccc2o1)N/N=C/c1ccccc1C(=O)O | 0.754 |
| O=C(NNC(=S)NCc1ccco1)C(c1ccccc1)c1ccccc1 | -0.0839 |
| COC(=O)C1=C(C)NC2=C(C(=O)c3ccccc32)C1c1ccc(-c2ccc(C(=O)O)cc2)o1 (configuration not stated) | 3.35 (active) |
| O=C(COC(=O)c1ccccc1F)Nc1cc(S(=O)(=O)N2CCOCC2)ccc1N1CCCC1 | -0.699 |
| O=S(=O)(c1ccc2c(c1)OCCO2)N1CCc2ccccc21 | 0.399 |
| CCC(C)(C)NC(=O)C(c1ccccn1)N(C(=O)c1csnn1)c1ccccc1 (configuration not stated) | 0.633 |
| Cc1csc(NC(=O)CSc2ccc(-c3ccc(F)cc3)nn2)n1 | -0.896 |
| COC(=O)N/N=C/c1cn(CCCOc2ccc(C)cc2)c2ccccc12 | 0.506 |
| COc1ccc(-c2nc3cnccn3c2NC(C)(C)CC(C)(C)C)cc1O | -0.227 |
| CCCCCOC(=O)c1ccc(N2C(=O)C3C4C=CC(C4)C3C2=O)cc1 (configuration not stated) | -0.208 |
| CCC1(C)Cc2c(sc3[nH]c(=S)n(Cc4ccccc4)c(=O)c23)CO1 (configuration not stated) | 5.27 (active) |
| Cc1ccc(N(CC(O)CN2CCCC2)S(=O)(=O)c2ccccc2)cc1 (configuration not stated) | -0.891 |
| CCC(C)(C)NC(=O)C(c1cccc(OC)c1OC)N(CC(C)C)C(=O)CCC(=O)Nc1cc(C)on1 (configuration not stated) | -1.25 |
| O=C(c1ccncc1)N1CCN(c2ccc3ccccc3n2)CC1 | -0.138 |
| O=C(NCc1ccc2c(c1)OCO2)c1ccc2c(c1)C(=O)N(CC1CCCO1)C2=O (configuration not stated) | 0.455 |
| Cc1ccc(-n2[nH]c(C)c(/C=N/N3C(=O)c4cccc5cccc(c45)C3=O)c2=O)cc1 | 3.89 (active) |
| Cc1cc([N+](=O)[O-])nn1CCCC(=O)Nc1cccnc1Cl | 0.471 |
| Cc1cccc(N2CCN(C(c3ccc(N(C)C)cc3)c3nnnn3C(C)(C)C)CC2)c1C (configuration not stated) | -2.94 (active) |
| NS(=O)(=O)c1ccc(CCNC(=O)c2ccc([N+](=O)[O-])cc2[N+](=O)[O-])cc1 | 0.546 |
| C[C@H](NC(=O)c1ccccc1Cl)C(=O)OCCOc1cccc(Cl)c1 | 0.0242 |
| CC12CN(Cc3ccccc3)CC(C)(CN(Cc3ccccc3)C1)C2=NO | -3.21 (active) |
| CCOC(=O)CSc1nnc(-c2ccc([N+](=O)[O-])cc2)o1 | -0.954 |
| CCOC(=O)Cc1csc(NC(=O)CSc2ccc(Br)cc2)n1 | -2.72 (active) |
| O=c1c2c(nc3cc(-c4cccc(Cl)c4)[nH]n13)CCCC2 | -0.277 |
| CN(C)/C=C(/C(=O)c1ccccc1)S(=O)(=O)c1ccc(Cl)cc1 | -0.0973 |

| SMILES | B-score |
| --- | --- |
| Cc1ccc(C)c(NC(=O)CCC(=O)N/N=C2/CC(=O)CC(C)(C)C2)c1 | -0.197 |
| COc1ccc(C(=O)NC2CCN(C(=S)Nc3ccccc3)CC2)cc1 | 0.59 |
| CCCC(=O)NC(=S)Nc1ccc(CN2CCOCC2)cc1 | 0.069 |
| COc1ccc(CCNC(=O)CC2SC(=Nc3cc(C)cc(C)c3)NC2=O)cc1OC (configuration not stated) | -0.14 |
| O=C(CN1CCCCC1)Nc1ccccc1Cl | 1.02 |
| CC(Nc1nc(N2CCOCC2)nc2ccccc12)c1ccccc1 (configuration not stated) | -0.474 |
| S=C(NCc1ccco1)Nc1ccc2c(c1)OCCO2 | 0.904 |
| Fc1ccc2[nH]c3c(N4CCN(Cc5ccc6c(c5)OCO6)CC4)ncnc3c2c1 | -3.14 (active) |
| CCn1cc(CN2CCCC(CNS(=O)(=O)Cc3ccccc3)C2)cn1 (configuration not stated) | -1.12 |
| Cn1cnc(S(=O)(=O)Nc2ccc3c(c2)OCCO3)c1 | 1.18 |
| COc1cccc(CC2(CO)CCCN(CC3=Cc4cc(OC)ccc4OC3)C2)c1 (configuration not stated) | -0.447 |
| CC(NC(=O)CC1SC(N)=NC1=O)c1ccccc1 (configuration not stated) | 1.24 (active) |
| CN1/C(=C\C(=O)c2cccnc2Cl)C(C)(C)c2ccccc21 | 0.168 |
| O=C1/C(=C\c2ccccc2Cl)SC(=S)N1CCC(=O)N1CCCc2ccccc21 | -0.502 |
| Cc1nc(COc2cccc(Cl)c2)sc1C(=O)/C=C/N(C)C | -0.0177 |
| CC(NC(=O)c1ccc(N2CCNCC2)c([N+](=O)[O-])c1)C12CC3CC(CC(C3)C1)C2 (configuration not stated) | -1.39 |
| COC(=O)CNC(=O)c1ccccc1F | 0.963 |
| Cn1c(-c2ccccc2)c[n+]2c1CCCCC2 | 0.591 |
| O=C(NCc1nnc(SCC(=O)N2CCC(Cc3ccccc3)CC2)o1)c1ccco1 | -0.765 |
| O=C(NC(=O)N1CCOCC1)c1ccccc1 | 0.751 |
| CCN(CC)N=Nc1cccc(NC(C)=O)c1 | 0.863 |
| Cc1ccc(OCC(=O)NNC(=S)NCc2ccccc2)cc1 | 0.804 |
| O=c1c(-c2ccc3c(c2)OCCO3)c(C(F)(F)F)oc2cc(O)cc(O)c12 | -5.2 (active) |
| CSCCNCc1cn(-c2ccc(F)cc2F)nc1-c1ccccc1C | -0.924 |
| CCOc1cccc(C(=O)Nc2nnc(-c3cccs3)s2)c1 | 1.45 |

| SMILES | B-score |
| --- | --- |
| O=C(Nc1ccncc1)c1ccccc1[N+](=O)[O-] | -0.131 |
| O=C(Nc1ccc(N2CCOCC2)cc1)c1ccc(-c2ccccc2[N+](=O)[O-])o1 | 3.49 (active) |
| COc1ccc(-n2c(O)c(C=NCC(c3ccco3)N3CCCC3)c3ccccc3c2=O)cc1OC (configuration not stated) | 0.182 |
| CN(C)C(=O)c1cccn(Cc2cccc(C(F)(F)F)c2)c1=O | 0.481 |
| Cc1ccc(C(=O)N2CCN(S(=O)(=O)N3CCOCC3)CC2)cc1 | -0.0164 |
| O=C1C2C3C=CC(C3)C2C(=O)N1c1ccc(-c2nc3ccccc3c(=O)o2)cc1 (configuration not stated) | -0.106 |
| CCNC(=O)COC(=O)/C=C/c1c(C)nn(Cc2cccc(OC)c2)c1Cl | -0.509 |
| C/C(=N\N1CCN(Cc2ccc(C)cc2)CC1)c1ccco1 | -0.228 |
| Cc1cccc(-n2c(C)cc(/C=N\NC(=O)c3cccs3)c2C)c1 | 0.454 |
| CC(C)(C)NC(=O)NC(=O)COC(=O)Cc1c(F)cccc1Cl | -0.0671 |
| CCOc1ccc(N2CC(C(=O)NCCN3C(=O)S/C(=C\c4cccnc4)C3=O)CC2=O)cc1 (configuration not stated) | 0.439 |
| O=C(NC(Nc1nc2ccc([N+](=O)[O-])cc2s1)(C(F)(F)F)C(F)(F)F)c1ccccc1 | -4.53 (active) |
| N#C/C(=C\c1ccccc1C(F)(F)F)C(=O)Nc1ccccc1F | -4.23 (active) |
| CNc1nccc(-c2ccc(Cl)cc2)c1C#N | -3.41 (active) |
| C/C=C/C=C/C(=O)OCC(=O)Nc1ccc(Cl)cc1 | -0.0163 |
| CC1CCN(C(=S)c2cccc(O)c2)CC1 | 0.17 |
| O=C(CCC(=O)OCc1ccc(Cl)cc1)Nc1ccccc1 | 1.21 |
| Cc1ccc(C2C3=C(Nc4[nH]n(-c5ccccc5)c(=O)c42)c2ccccc2C3=O)cc1 (configuration not stated) | -2.43 |
| Cc1[nH]n(-c2cccc(Cl)c2)c(=O)c1/C=N/n1c(C)nc2ccccc2c1=O | 0.302 |
| COCCNC(=O)/C(C#N)=C/c1nc(N(C)C)n(-c2ccc(F)cc2)c1Cl | -0.0358 |
| COc1cc2c(cc1OC)C(/C=C/c1ccco1)=NCC2 | -7.44 (active) |
| c1ccc2c(c1)CSc1sccc1C2=C1CCNCC1 | -2.98 (active) |
